PubChem BioAssay (EPA / NIEHS)
Inconclusive results are not listed. Active and inactive are the calls of the source. How the source made its calls, unless noted: active means hit-call score of the fitted dose curve at least 0.9, where 1 is the maximum; inactive means score below 0.9.

Key:
[1] = CCTE_Harrill_HTTr_Viability_MCF7: CCTE's 6-hour Cell Viability Assessment for the High-Throughput Transcriptomics (HTTr) Platform, in MCF-7 cells cultured in DMEM + 10% fetal bovine serum, Harrill Lab (AID 2284010)
How it was run: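 Propidium iodide exclusion, imaged by high-content analysis, gauged viability after a six-hour exposure across eight concentrations. Cells were MCF-7 grown in DMEM with 10% fetal bovine serum; fits run in both directions against DMSO.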

[2] = CCTE_Harrill_HTTr_Apoptosis_MCF7: CCTE's 6-hour Apoptosis Assessment for the High-Throughput Transcriptomics (HTTr) Platform, in MCF-7 cells cultured in DMEM + 10% fetal bovine serum, Harrill Lab (AID 2284011)
How it was run: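 High-content imaging of CellEvent Caspase 3/7 Green signal follows a six-hour exposure, with eight concentrations per chemical. MCF-7 cells grown in DMEM plus 10% fetal bovine serum; activity fitted in both directions against DMSO.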

[3] = CCTE_Harrill_HTTr_CellCount_MCF7: CCTE's Cell Proliferation Assessment for the High-Throughput Transcriptomics (HTTr) Platform, Harrill Lab (AID 2284012; active means hit-call score of the fitted dose curve at least 0.9, where 1 is the maximum;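 further: cells exposed to compound for six hours; intended direction is loss of nuclei count meaning fewer cells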)
How it was run: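 Cell count from high-content imaging of Hoechst-labeled nuclei serves as viability/growth readout. Chemicals were applied to MCF-7 cells in eight concentrations for six hours, with fitting in both directions relative to DMSO.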

Compound	outcome [1]	outcome [2]	outcome [3]
N#CCCO	inactive	inactive	inactive
C[C@]12CC[C@H](O)CC1=CC[C@@H]1[C@@H]2CC[C@]2(C)C(=O)CC[C@@H]12	inactive	inactive	
Nc1ccc(-c2ccc(N)c(Cl)c2)cc1Cl	inactive	inactive	
CCCCOCCOC(C)=O	inactive	inactive	
COc1ccc(C=O)cc1	inactive	inactive	inactive
ClCC(Cl)CCl	inactive	inactive	
Cc1ccc(N)cc1Cl	inactive		inactive
CCCCCCCCCl	inactive	inactive	inactive
CC1(C)CCC(Cc2ccc(Cl)cc2)C1(O)Cn1cncn1 (centres undefined)	inactive	inactive	inactive
CC1CCCCC1NC(=O)Nc1ccccc1 (centres undefined)	inactive	inactive	
COP(=S)(OC)Oc1cc(Cl)c(Br)cc1Cl	inactive	inactive	
COc1ccccc1OC	inactive	inactive	
COc1cc2c(cc1OC)[C@@]13CCN4CC5=CCO[C@H]6CC(=O)N2[C@H]1[C@H]6[C@H]5C[C@H]43	inactive	inactive	inactive
O=C(Cc1ccccc1)c1ccccc1	inactive		inactive
C[C@@H]1C[C@@H]([C@H](O)CC2CC(=O)NC(=O)C2)C(=O)[C@@H](C)C1	inactive	inactive	inactive
CN(C)N=O	inactive	inactive	
Clc1ccc(C2(Cn3cncn3)CC(Br)CO2)c(Cl)c1 (centres undefined)	inactive		inactive
P.[In]	inactive	inactive	inactive
CCC1(c2ccc(N)cc2)CCC(=O)NC1=O (centres undefined)	inactive	inactive	
ClCCBr	inactive	inactive	
CCOC(=O)Nc1cccc(OC(=O)Nc2ccccc2)c1	inactive		inactive
